From ChEMBL document CHEMBL1961873, “Compounds: GSK PKIS; Assays: Nanosyn kinase panel” (2012) come the findings set out here.

Assay [1] deals with Protein kinase C gamma type (Homo sapiens) (UniProt P05129). The settings on record: at 1 µM.
Assay [2] deals with T1, Protein kinase C iota type (Homo sapiens) (UniProt P41743).
T1 sequence (whole entry): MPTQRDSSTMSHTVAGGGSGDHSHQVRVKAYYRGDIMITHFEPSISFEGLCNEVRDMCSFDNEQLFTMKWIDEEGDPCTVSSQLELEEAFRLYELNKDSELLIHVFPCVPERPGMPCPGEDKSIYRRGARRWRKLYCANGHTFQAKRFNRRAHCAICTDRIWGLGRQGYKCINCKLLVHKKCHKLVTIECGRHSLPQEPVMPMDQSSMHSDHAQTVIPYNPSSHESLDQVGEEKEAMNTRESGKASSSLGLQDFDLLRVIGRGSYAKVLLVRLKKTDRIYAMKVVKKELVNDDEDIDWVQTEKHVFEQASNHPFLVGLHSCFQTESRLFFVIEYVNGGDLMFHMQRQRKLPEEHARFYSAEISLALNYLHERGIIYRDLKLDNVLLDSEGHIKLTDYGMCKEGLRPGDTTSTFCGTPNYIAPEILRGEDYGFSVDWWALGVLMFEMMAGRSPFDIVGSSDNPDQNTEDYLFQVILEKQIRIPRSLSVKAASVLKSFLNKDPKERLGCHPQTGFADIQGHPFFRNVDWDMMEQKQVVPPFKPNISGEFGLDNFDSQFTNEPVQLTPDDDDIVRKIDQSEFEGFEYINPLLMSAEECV
The following applies: at 0.1 µM.

The target of assay [3] is T1, Protein kinase C iota type (Homo sapiens). The settings on record: at 1 µM.
The target in assay [4] is Protein kinase C theta type (Homo sapiens) (UniProt Q04759). The following applies: at 0.1 µM.
Protein kinase C theta type (Homo sapiens), sequence (Q04759 whole entry, looked up): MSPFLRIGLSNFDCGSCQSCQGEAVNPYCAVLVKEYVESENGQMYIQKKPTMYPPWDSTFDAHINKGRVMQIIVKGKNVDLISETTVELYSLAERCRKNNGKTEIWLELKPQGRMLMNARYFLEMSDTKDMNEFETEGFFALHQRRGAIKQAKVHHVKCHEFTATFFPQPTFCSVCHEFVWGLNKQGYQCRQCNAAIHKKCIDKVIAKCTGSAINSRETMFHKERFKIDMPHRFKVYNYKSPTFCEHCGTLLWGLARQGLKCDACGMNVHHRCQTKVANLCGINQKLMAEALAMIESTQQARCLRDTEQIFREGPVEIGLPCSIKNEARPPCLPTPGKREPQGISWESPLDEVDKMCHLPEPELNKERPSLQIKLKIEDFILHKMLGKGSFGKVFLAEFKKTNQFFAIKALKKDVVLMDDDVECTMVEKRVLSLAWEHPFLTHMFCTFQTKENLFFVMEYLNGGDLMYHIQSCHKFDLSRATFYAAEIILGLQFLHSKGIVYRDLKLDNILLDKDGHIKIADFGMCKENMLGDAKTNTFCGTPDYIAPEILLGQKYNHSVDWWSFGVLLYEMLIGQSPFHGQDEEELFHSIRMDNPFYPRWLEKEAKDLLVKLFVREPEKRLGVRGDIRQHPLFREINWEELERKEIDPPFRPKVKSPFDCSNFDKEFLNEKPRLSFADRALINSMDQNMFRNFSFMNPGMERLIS
For assay [5] the target is unchanged. The settings on record: at 1 µM.
Assay [6] concerns the target Protein kinase C beta type (Homo sapiens) (UniProt P05771). The settings on record: at 0.1 µM.
The target is the same in assay [7]. The following applies: at 1 µM.
The target in assay [8] is T2, Serine/threonine-protein kinase D1 (Homo sapiens) (UniProt Q15139).
T2 sequence (whole entry): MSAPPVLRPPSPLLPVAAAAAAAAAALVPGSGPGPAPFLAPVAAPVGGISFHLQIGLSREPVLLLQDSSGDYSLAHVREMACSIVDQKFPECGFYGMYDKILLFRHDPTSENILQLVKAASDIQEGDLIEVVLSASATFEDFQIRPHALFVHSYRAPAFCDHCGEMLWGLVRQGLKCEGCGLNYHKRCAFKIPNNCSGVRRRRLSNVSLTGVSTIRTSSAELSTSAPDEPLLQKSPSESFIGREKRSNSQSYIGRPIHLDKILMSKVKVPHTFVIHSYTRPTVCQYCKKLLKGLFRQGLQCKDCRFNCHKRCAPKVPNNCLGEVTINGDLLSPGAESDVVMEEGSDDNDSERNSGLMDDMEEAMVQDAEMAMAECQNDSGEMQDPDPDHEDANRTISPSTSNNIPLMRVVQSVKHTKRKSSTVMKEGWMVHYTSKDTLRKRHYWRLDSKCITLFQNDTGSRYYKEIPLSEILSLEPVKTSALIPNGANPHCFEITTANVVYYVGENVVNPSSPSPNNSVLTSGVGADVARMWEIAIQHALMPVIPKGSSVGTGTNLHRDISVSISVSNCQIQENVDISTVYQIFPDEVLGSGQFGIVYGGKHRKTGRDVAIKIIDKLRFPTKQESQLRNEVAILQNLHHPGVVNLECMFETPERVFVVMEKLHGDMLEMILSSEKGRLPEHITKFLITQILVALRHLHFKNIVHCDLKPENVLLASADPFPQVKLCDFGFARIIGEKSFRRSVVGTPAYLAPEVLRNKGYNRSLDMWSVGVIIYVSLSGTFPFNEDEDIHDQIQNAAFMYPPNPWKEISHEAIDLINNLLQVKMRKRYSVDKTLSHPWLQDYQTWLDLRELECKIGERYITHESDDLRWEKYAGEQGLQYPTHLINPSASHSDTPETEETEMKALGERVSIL
The settings on record: at 0.1 µM.

Assay [9] deals with T2, Serine/threonine-protein kinase D1 (Homo sapiens). The following applies: at 1 µM.
In assay [10] the target is T3, Serine/threonine-protein kinase D2 (Homo sapiens) (UniProt Q9BZL6).
T3 sequence (whole entry): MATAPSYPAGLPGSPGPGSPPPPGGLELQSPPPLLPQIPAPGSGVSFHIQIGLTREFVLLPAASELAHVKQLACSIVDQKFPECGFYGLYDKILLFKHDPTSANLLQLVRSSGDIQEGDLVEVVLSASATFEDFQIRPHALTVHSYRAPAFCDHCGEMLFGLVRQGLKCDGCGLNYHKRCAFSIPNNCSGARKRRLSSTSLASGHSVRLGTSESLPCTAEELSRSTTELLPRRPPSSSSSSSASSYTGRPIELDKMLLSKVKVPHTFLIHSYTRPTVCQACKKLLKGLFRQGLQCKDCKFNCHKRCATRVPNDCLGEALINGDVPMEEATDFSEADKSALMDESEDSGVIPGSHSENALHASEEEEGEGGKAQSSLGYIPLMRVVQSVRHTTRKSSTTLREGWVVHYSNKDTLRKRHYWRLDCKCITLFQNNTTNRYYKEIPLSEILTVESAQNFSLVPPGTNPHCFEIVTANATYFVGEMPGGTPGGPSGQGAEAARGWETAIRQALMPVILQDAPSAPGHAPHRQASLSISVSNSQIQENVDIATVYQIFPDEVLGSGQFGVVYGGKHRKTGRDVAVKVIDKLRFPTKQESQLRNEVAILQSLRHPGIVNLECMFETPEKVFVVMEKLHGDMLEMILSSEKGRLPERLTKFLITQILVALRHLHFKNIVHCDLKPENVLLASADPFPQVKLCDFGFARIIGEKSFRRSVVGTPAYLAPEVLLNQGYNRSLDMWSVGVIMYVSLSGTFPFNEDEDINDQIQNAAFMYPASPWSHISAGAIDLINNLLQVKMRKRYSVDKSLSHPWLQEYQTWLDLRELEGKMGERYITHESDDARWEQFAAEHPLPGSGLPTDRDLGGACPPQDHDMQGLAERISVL
The following applies: at 0.1 µM.

The target in assay [11] is T3, Serine/threonine-protein kinase D2 (Homo sapiens). The settings on record: at 1 µM.
Assay [12] deals with T4, Serine/threonine-protein kinase D3 (Homo sapiens) (UniProt O94806).
T4 sequence (whole entry): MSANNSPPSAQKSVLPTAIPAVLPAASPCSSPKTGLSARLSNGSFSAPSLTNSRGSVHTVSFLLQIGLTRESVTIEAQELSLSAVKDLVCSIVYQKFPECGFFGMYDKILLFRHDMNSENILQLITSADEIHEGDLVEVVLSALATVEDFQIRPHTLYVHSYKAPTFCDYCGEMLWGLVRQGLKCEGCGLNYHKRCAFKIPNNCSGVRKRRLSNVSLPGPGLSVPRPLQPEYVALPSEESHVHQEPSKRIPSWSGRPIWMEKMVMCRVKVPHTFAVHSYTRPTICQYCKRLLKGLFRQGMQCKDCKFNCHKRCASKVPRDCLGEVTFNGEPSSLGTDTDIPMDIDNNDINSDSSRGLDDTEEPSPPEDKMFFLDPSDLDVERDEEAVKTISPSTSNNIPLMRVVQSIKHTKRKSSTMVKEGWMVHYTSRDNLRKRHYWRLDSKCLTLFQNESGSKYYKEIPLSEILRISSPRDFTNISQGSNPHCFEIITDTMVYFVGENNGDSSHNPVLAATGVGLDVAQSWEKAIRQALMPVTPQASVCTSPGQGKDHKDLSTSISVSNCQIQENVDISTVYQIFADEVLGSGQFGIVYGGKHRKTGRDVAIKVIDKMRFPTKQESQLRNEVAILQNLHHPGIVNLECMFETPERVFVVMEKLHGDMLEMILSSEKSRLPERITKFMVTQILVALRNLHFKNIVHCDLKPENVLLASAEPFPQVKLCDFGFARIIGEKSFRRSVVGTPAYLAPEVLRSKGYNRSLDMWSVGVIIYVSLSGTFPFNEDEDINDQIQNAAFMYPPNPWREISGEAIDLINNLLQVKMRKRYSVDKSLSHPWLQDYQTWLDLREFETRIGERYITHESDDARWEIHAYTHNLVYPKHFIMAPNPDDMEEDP
The following applies: at 0.1 µM.

Assay [13] has as its target T4, Serine/threonine-protein kinase D3 (Homo sapiens). The settings on record: at 1 µM.
Assay [14] has as its target T5, cGMP-dependent protein kinase 1 (Homo sapiens) (UniProt Q13976).
T5 sequence (whole entry): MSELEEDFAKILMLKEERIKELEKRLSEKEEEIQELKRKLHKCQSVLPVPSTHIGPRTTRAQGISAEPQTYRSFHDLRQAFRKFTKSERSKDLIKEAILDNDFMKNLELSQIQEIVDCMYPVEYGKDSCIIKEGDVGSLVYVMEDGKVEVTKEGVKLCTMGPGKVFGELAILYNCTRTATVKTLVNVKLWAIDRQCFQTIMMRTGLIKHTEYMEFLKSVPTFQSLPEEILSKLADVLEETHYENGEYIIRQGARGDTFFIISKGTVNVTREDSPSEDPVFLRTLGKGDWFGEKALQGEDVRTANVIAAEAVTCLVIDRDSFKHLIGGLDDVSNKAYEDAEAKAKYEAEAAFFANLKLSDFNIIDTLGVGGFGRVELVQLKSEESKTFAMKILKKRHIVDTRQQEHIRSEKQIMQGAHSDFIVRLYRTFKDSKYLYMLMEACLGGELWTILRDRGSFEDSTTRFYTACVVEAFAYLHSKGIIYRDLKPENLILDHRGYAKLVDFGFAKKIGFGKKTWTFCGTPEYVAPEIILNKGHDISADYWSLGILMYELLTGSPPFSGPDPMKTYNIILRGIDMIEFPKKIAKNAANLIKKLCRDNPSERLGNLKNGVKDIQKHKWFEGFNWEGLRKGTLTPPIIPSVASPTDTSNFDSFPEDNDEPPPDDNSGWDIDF
The following applies: at 0.1 µM.

Assay [15] concerns the target T5, cGMP-dependent protein kinase 1 (Homo sapiens). The following applies: at 1 µM.
Assay [16] addresses T6, cGMP-dependent protein kinase 2 (Homo sapiens) (UniProt Q13237).
T6 sequence (whole entry): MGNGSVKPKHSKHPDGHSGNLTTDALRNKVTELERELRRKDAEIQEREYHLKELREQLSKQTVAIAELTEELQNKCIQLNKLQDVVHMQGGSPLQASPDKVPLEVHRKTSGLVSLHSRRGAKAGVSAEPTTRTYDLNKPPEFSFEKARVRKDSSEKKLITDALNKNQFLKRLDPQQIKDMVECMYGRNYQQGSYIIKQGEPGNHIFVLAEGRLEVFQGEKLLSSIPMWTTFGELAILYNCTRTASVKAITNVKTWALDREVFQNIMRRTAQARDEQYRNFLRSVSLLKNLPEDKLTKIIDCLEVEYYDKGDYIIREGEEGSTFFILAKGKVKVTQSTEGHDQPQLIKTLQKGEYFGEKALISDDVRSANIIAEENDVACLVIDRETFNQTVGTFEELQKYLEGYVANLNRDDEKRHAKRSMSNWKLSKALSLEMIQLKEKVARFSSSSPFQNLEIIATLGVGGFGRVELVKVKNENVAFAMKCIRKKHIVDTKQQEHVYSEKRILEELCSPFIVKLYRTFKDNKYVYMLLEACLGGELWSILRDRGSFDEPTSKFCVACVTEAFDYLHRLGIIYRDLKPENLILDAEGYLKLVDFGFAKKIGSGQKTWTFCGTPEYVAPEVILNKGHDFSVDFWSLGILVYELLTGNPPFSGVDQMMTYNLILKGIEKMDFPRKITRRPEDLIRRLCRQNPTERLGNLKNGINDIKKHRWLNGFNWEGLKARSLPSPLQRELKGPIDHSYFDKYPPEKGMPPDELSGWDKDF
The settings on record: at 0.1 µM.

For assay [17], the target named is T6, cGMP-dependent protein kinase 2 (Homo sapiens). The settings on record: at 1 µM.
Assay [18] concerns the target T7, cAMP-dependent protein kinase catalytic subunit PRKX (Homo sapiens) (UniProt P51817).
T7 sequence (whole entry): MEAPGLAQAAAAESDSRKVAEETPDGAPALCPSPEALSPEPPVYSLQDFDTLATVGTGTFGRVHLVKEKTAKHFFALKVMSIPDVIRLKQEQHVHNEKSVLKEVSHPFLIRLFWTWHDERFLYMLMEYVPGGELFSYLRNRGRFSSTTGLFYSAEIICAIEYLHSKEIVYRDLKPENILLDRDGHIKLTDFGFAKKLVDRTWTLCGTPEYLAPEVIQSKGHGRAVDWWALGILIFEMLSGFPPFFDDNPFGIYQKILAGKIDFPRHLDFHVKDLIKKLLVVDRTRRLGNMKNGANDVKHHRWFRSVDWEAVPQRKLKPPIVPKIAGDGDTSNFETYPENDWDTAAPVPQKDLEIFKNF
The settings on record: at 0.1 µM.

Assay [19] deals with T7, cAMP-dependent protein kinase catalytic subunit PRKX (Homo sapiens). The settings on record: at 1 µM.
Assay [20] concerns the target Rho-associated protein kinase 1 (Homo sapiens) (UniProt Q13464). The following applies: at 0.1 µM.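 Note: values are mean percent inhibition of ROCK1.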

Protein kinase C beta type (Homo sapiens), sequence (P05771 2-671 limits assumed): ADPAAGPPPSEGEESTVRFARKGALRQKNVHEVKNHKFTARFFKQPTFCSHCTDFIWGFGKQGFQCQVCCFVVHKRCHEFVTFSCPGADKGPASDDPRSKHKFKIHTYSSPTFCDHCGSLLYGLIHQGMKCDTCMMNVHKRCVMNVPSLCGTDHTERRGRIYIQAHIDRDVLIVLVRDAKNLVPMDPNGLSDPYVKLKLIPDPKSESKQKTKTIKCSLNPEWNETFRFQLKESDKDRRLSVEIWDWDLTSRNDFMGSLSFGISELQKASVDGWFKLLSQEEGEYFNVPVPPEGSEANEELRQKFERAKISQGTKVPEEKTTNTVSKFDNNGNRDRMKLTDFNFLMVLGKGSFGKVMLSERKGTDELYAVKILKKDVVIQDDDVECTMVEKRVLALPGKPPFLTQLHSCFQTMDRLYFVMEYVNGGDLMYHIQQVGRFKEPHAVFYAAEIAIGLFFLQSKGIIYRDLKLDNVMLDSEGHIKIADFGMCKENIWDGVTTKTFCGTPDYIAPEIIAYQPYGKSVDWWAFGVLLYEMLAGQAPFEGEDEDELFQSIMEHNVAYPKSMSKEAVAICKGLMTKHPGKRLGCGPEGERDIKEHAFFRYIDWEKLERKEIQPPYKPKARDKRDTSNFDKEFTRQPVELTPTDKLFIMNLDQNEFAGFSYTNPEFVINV
Rho-associated protein kinase 1 (Homo sapiens), sequence (Q13464 2-1354 limits assumed): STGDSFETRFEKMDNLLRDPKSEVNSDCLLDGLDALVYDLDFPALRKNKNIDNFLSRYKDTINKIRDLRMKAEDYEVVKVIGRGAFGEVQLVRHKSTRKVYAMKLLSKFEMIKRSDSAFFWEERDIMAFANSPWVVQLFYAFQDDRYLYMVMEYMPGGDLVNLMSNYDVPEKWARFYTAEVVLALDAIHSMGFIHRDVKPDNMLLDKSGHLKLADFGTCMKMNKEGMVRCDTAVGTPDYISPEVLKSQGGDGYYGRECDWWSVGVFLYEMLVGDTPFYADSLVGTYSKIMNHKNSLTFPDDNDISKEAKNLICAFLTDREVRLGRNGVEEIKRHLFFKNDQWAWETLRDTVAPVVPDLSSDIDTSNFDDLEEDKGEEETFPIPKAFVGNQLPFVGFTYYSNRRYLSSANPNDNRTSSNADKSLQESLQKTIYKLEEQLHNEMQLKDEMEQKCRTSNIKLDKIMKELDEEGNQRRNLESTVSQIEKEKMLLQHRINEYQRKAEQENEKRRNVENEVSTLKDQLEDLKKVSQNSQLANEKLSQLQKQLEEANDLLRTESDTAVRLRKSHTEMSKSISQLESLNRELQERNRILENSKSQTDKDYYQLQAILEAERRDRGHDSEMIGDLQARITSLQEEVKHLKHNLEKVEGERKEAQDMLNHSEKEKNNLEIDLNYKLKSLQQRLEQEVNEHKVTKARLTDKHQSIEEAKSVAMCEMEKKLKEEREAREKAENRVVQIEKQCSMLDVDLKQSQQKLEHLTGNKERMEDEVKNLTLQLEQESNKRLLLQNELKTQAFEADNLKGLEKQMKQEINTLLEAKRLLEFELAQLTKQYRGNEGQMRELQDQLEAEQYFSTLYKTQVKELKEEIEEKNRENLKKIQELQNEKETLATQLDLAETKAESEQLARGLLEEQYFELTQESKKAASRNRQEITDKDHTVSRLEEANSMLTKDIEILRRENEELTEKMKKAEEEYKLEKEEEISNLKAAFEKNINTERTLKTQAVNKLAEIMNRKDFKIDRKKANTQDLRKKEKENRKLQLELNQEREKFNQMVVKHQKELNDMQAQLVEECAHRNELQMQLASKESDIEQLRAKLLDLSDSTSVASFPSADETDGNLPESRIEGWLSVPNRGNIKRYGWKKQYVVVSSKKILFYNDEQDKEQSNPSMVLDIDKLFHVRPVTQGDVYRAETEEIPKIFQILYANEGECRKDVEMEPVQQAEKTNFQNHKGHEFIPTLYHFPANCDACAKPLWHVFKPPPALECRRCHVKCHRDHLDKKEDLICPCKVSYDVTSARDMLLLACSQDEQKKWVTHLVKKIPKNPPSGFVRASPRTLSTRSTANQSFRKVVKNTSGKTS

What is called inhibition is the percentage by which the read-out fell short of the control. The low end stands for a response near the control, the high end for a response far below the control. Turning to `NC(=O)c1ccc2c(-c3ccnc(NCCCO)n3)c(-c3ccc(F)cc3)nn2c1`, the inhibition in [1] worked out at 7.09%; in assay [2] it was 1.98%; in assay [3], 3.92%; in assay [4], 2.7%; in [5], 2.63%; in assay [6] it was 4.8%. In addition, the inhibition in assay [7] was 24.3%; in [8] it was 6.13%; in assay [9] it was 25.5%; in assay [10], 7.41%; in [11], 32.7%; in assay [12], 7.38%. Moreover, the inhibition in [13] was 28.4%; in assay [14], 3.77%; in assay [15] it was 5.16%; in [16], 1.84%; in [17], 3.89%; in assay [18] it was 1.77%. The inhibition came out at 1.05% in [19] and 1.85% in assay [20].

Take `CCS(=O)(=O)c1ccc(OC)c(Nc2ncc(-c3cccc(F)c3)o2)c1`: the inhibition in assay [1] worked out at 5.39%; in assay [2], 2.05%; in [3], 3.04%; in assay [4], 2.72%; in assay [5], 4.21%; in [6] it was 1.9%. The inhibition in assay [7] was 4.01%; in [8] it was 4.25%; in [9] it was 5.42%; in assay [10], 3.92%; in assay [11], 3.8%; in assay [12], 4.67%. Further, the inhibition was determined as 4.73% in assay [13]; 4.88% in assay [14]; 8.02% in [15]; 3.78% in assay [16]; 6.47% in assay [17]; 3.37% in assay [18]. The results for the inhibition in [19] and in assay [20] were 2.6% and 2.49%, respectively.
